The supplement of paper PMC8866396
± gives the standard deviation of the averaged measurements.

Test system: IL-6-GFP PC-9GR
Experiment: cell viability (CCK-8 OD) relative to DMSO control (fraction of control); higher = more viable cells
Settings: compound concentration: 10 uM; treatment time: 48 h
Procedure, shortened: (§1)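 PC-9 and PC-9GR lung cancer cells expressing lentiviral IL-6-GFP were plated at 3000 cells/well in 96-well plates and treated for 48 h with each library compound at a final 10 μM. Viability was determined by CCK-8 absorbance as a ratio of each well's optical density to the vehicle control well.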

Row | SMILES | cell viability
1 | Cc1ccc(Nc2nccc(N(C)c3ccc4c(C)n(C)nc4c3)n2)cc1S(N)(=O)=O [Pazopanib] | 0.795 ± 0.041
2 | Cc1c(N)c(=O)n(-c2ccccc2)n1C [4-Aminoantipyrine] | 0.98 ± 0.13
3 | CC(=O)Nc1ccccc1 [Acetanilide] | 1.31 ± 0.19
4 | CCC1/C=C(\C)CC(C)CC(OC)C2OC(O)(C(=O)C(=O)N3CCCCC3C(=O)OC(/C(C)=C/C3CCC(Cl)C(OC)C3)C(C)C(O)CC1=O)C(C)CC2OC (stereo not drawn) [Pimecrolimus] | 1 ± 0.18
5 | Cn1cc(C2=C(c3cccc(N)c3)C(=O)NC2=O)c2ccccc21 | 0.303 ± 0.31
6 | Cc1ccc(NC(=O)c2ccc(CN3CCN(C)CC3)cc2)cc1Nc1nc(-c2cccnc2)cs1 [Masitinib (AB1010)] | 0.268 ± 0.05
7 | Cl.O=C1NCC2(CCN(CCc3ccccc3)CC2)O1 [Fenspiride HCl] | 1.02 ± 0.044
8 | O=C(O)Cc1ccccc1Nc1c(Cl)cccc1Cl.OCCN1CCCC1 [Diclofenac Epolamine] | 1.34 ± 0.62
9 | O=C(CCCc1ccccc1)[O][Na] [Sodium Phenylbutyrate] | 0.51 ± 0.067
10 | CCCCCCCCCCCCCCCCCCOP(=O)([O-])OC1CC[N+](C)(C)CC1 [Perifosine (KRX-0401)] | 0.943 ± 0.084
11 | O=S1(=O)CCN(CN2CCS(=O)(=O)NC2)CN1 [Taurolidine] | 1.22 ± 0.27
12 | CNC(=NC#N)NCCSCc1nc[nH]c1C [Cimetidine] | 1.56 ± 0.74
13 | CC(C(=O)O)c1ccc(-c2ccccc2)c(F)c1 (stereo not drawn) [Flurbiprofen] | 1.04 ± 0.39
14 | NC1CCCCC1N.O=C([O-])C(=O)[O-].[Pt+2] (stereo not drawn) [Oxaliplatin] | 0.678 ± 0.016
15 | Cc1nc(NC(=O)N2CCCC2C(N)=O)sc1-c1ccnc(C(C)(C)C(F)(F)F)c1 (stereo not drawn) [Alpelisib (BYL719)] | 0.983 ± 0.067
16 | CC(C)Cn1cnc2c(N)nc3ccccc3c21 [Imiquimod] | 0.774 ± 0.57
17 | O=C(O)c1ccccc1O.[NaH] [Sodium salicylate] | 1.02 ± 0.2
18 | CC(C)(C)OC(=O)NC1CCCCC/C=C\C2CC2(C(=O)NS(=O)(=O)C2CC2)NC(=O)C2CC(OC(=O)N3Cc4cccc(F)c4C3)CN2C1=O (stereo not drawn) [Danoprevir (ITMN-191)] | 1.1 ± 0.02
19 | Clc1ccc(C(c2ccccc2Cl)C(Cl)Cl)cc1 (stereo not drawn) [Mitotane] | 1.2 ± 0.1
20 | Nc1nc(=O)c2c(CCc3ccc(C(=O)NC(CCC(=O)[O-])C(=O)[O-])cc3)c[nH]c2[nH]1.[Na+].[Na+] (stereo not drawn) [Pemetrexed] | 0.483 ± 0.064
21 | O=C(O)COc1nn(Cc2ccccc2)c2ccccc12 [Bendazac] | 1.85 ± 0.092
22 | C/C=C(/C(=C/C)c1ccc(O)cc1)c1ccc(O)cc1 [Dienestrol] | 1.06 ± 0.025
23 | CC(C(=O)O)c1ccc(C(=O)c2ccccc2)s1 (stereo not drawn) [Tiaprofenic acid] | 0.905 ± 0.037
24 | Cc1nnc(C(=O)NC(C)(C)c2nc(C(=O)NCc3ccc(F)cc3)c([O-])c(=O)n2C)o1.[K+] [Raltegravir potassium] | 1.37 ± 0.48
25 | C[S+](C)CCC(N)C(=O)O.[Cl-] (stereo not drawn) | 1.11 ± 0.29
26 | COc1ccc2c(c1)nc(S(=O)Cc1ncc(C)c(OC)c1C)[n]2[Na] (stereo not drawn) [Esomeprazole sodium] | 1.26 ± 0.2
27 | CC12C=CC(=O)C=C1CCC1C3CC(O)C(O)(C(=O)CO)C3(C)CC(O)C12F (stereo not drawn) [Triamcinolone] | 1.06 ± 0.13
28 | Nc1nc(F)nc2c1ncn2C1OC(CO)C(O)C1O (stereo not drawn) [Fludarabine] | 0.214 ± 0.12
29 | Cl.N=C1CCCN1Cc1[nH]c(=O)[nH]c(=O)c1Cl.O=c1[nH]c(=O)n(C2CC(O)C(CO)O2)cc1C(F)(F)F.O=c1[nH]c(=O)n(C2CC(O)C(CO)O2)cc1C(F)(F)F (stereo not drawn) | 0.556 ± 0.067

Test system: IL-6-GFP PC-9
Experiment: as above
Settings: compound concentration: 10 uM; treatment time: 48 h
Procedure, shortened: as §1

Row | SMILES | cell viability
30 | CCC1(O)C(=O)OCc2c1cc1n(c2=O)Cc2cc3c(CN(C)C)c(O)ccc3nc2-1 (stereo not drawn) [Topotecan] | 0.3428 ± 0.0013
31 | COc1c(-c2ccc3cc(NS(C)(=O)=O)ccc3c2)cc(-n2ccc(=O)[nH]c2=O)cc1C(C)(C)C [Dasabuvir(ABT-333)] | 0.9253 ± 0.0086
32 | CC(=O)Oc1cccc2c1C(=O)c1c(OC(C)=O)cc(C(=O)O)cc1C2=O [Diacerein] | 0.97 ± 0.034
33 | FC(F)(F)c1ccc(CNc2ccc(Cc3c[nH]c4ncc(Cl)cc34)cn2)cn1 [Pexidartinib (PLX3397)] | 0.898 ± 0.048
34 | CC(=O)OC(C)C(C)C(=O)OCC12C3CC4(C)C(=CCC5C6(C)CCC(OC7OC(C(=O)[O][Na])C(OC8OC(CO)C(O)C(O)C8O)C(O)C7OC7OCC(O)C(O)C7O)C(C)(CO)C6CCC54C)C1CC(C)(C)C(O3)C2O (stereo not drawn) [Sodium Aescinate] | 1 ± 0.18
35 | Cl.O=C(OCC(O)CO)c1ccccc1Nc1ccnc2cc(Cl)ccc12 (stereo not drawn) [Glafenine HCl] | 1.05 ± 0.25
36 | CC1CC2C3CCC4=CC(=O)C=CC4(C)C3(F)C(O)CC2(C)C1(O)C(=O)CO (stereo not drawn) [Betamethasone] | 1.29 ± 0.29
37 | CCCC(=O)OC1(C(=O)CO)CCC2C3CCC4=CC(=O)CCC4(C)C3C(O)CC21C (stereo not drawn) [Hydrocortisone butyrate] | 1.08 ± 0.073
38 | Cn1nnc2c(C(N)=O)ncn2c1=O [Temozolomide] | 0.6981 ± 0.0048
39 | CC1(C)OC2CC3C4CC(F)C5=CC(=O)C=CC5(C)C4(F)C(O)CC3(C)C2(C(=O)CO)O1 (stereo not drawn) [Fluocinolone Acetonide] | 1 ± 0.015
40 | Cc1ccc(Nc2nccc(N(C)c3ccc4c(C)n(C)nc4c3)n2)cc1S(N)(=O)=O [Pazopanib] | 0.725 ± 0.062
41 | Cc1c(N)c(=O)n(-c2ccccc2)n1C [4-Aminoantipyrine] | 1.212 ± 0.0049
42 | CC(=O)Nc1ccccc1 [Acetanilide] | 1.24 ± 0.12
43 | CCC1/C=C(\C)CC(C)CC(OC)C2OC(O)(C(=O)C(=O)N3CCCCC3C(=O)OC(/C(C)=C/C3CCC(Cl)C(OC)C3)C(C)C(O)CC1=O)C(C)CC2OC (stereo not drawn) [Pimecrolimus] | 1.02 ± 0.071
44 | Cn1cc(C2=C(c3cccc(N)c3)C(=O)NC2=O)c2ccccc21 | 0.677 ± 0.15
45 | Cc1ccc(NC(=O)c2ccc(CN3CCN(C)CC3)cc2)cc1Nc1nc(-c2cccnc2)cs1 [Masitinib (AB1010)] | 0.366 ± 0.26
46 | Cl.O=C1NCC2(CCN(CCc3ccccc3)CC2)O1 [Fenspiride HCl] | 1.24 ± 0.015
47 | O=C(O)Cc1ccccc1Nc1c(Cl)cccc1Cl.OCCN1CCCC1 [Diclofenac Epolamine] | 1.06 ± 0.16
48 | O=C(CCCc1ccccc1)[O][Na] [Sodium Phenylbutyrate] | 0.0369 ± 0.035
49 | CCCCCCCCCCCCCCCCCCOP(=O)([O-])OC1CC[N+](C)(C)CC1 [Perifosine (KRX-0401)] | 0.786 ± 0.059

Row | SMILES | cell viability
50 | O=S1(=O)CCN(CN2CCS(=O)(=O)NC2)CN1 [Taurolidine] | 1.234 ± 0.011
51 | CNC(=NC#N)NCCSCc1nc[nH]c1C [Cimetidine] | 1.15 ± 0.23
52 | CC(C(=O)O)c1ccc(-c2ccccc2)c(F)c1 (stereo not drawn) [Flurbiprofen] | 0.9552 ± 0.0084
53 | NC1CCCCC1N.O=C([O-])C(=O)[O-].[Pt+2] (stereo not drawn) [Oxaliplatin] | 1.2 ± 0.099
54 | Cc1nc(NC(=O)N2CCCC2C(N)=O)sc1-c1ccnc(C(C)(C)C(F)(F)F)c1 (stereo not drawn) [Alpelisib (BYL719)] | 0.934 ± 0.11
55 | CC(C)Cn1cnc2c(N)nc3ccccc3c21 [Imiquimod] | 1 ± 0.24
56 | O=C(O)c1ccccc1O.[NaH] [Sodium salicylate] | 1.03 ± 0.12
57 | CC(C)(C)OC(=O)NC1CCCCC/C=C\C2CC2(C(=O)NS(=O)(=O)C2CC2)NC(=O)C2CC(OC(=O)N3Cc4cccc(F)c4C3)CN2C1=O (stereo not drawn) [Danoprevir (ITMN-191)] | 0.931 ± 0.15
58 | Clc1ccc(C(c2ccccc2Cl)C(Cl)Cl)cc1 (stereo not drawn) [Mitotane] | 0.958 ± 0.05
59 | Nc1nc(=O)c2c(CCc3ccc(C(=O)NC(CCC(=O)[O-])C(=O)[O-])cc3)c[nH]c2[nH]1.[Na+].[Na+] (stereo not drawn) [Pemetrexed] | 0.635 ± 0.1
60 | O=C(O)COc1nn(Cc2ccccc2)c2ccccc12 [Bendazac] | 1.14 ± 0.11
61 | C/C=C(/C(=C/C)c1ccc(O)cc1)c1ccc(O)cc1 [Dienestrol] | 1.16 ± 0.093
62 | CC(C(=O)O)c1ccc(C(=O)c2ccccc2)s1 (stereo not drawn) [Tiaprofenic acid] | 1.04 ± 0.17
63 | Cc1nnc(C(=O)NC(C)(C)c2nc(C(=O)NCc3ccc(F)cc3)c([O-])c(=O)n2C)o1.[K+] [Raltegravir potassium] | 1.12 ± 0.16
64 | C[S+](C)CCC(N)C(=O)O.[Cl-] (stereo not drawn) | 1.08 ± 0.22
65 | COc1ccc2c(c1)nc(S(=O)Cc1ncc(C)c(OC)c1C)[n]2[Na] (stereo not drawn) [Esomeprazole sodium] | 0.939 ± 0.16
66 | CC12C=CC(=O)C=C1CCC1C3CC(O)C(O)(C(=O)CO)C3(C)CC(O)C12F (stereo not drawn) [Triamcinolone] | 0.805 ± 0.086
67 | Nc1nc(F)nc2c1ncn2C1OC(CO)C(O)C1O (stereo not drawn) [Fludarabine] | 0.232 ± 0.026
68 | Cl.N=C1CCCN1Cc1[nH]c(=O)[nH]c(=O)c1Cl.O=c1[nH]c(=O)n(C2CC(O)C(CO)O2)cc1C(F)(F)F.O=c1[nH]c(=O)n(C2CC(O)C(CO)O2)cc1C(F)(F)F (stereo not drawn) | 0.812 ± 0.28
